From PubChem BioAssay AID1022 (Emory University Molecular Libraries Screening Center, 2008)
Among all 220,000 compounds or so, about 3,300 (1.5%) were called active.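 How the source made its calls: active means compounds that cut the protein-peptide binding signal by more than 50% relative to plate controls in a single-dose test; inactive means the rest.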 This excerpt belongs to a sample that is enriched for actives.

Biological target: Induced myeloid leukemia cell differentiation protein Mcl-1 (Homo sapiens) (UniProt Q07820)
Assay: Mcl-1/Noxa binding inhibitors, primary screen, biochemical, TR-FRET, 1536-well (AID 1022);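 further: His-tagged Mcl-1 with rhodamine Noxa BH3 peptide and terbium anti-His antibody; 0% = Mcl-1 plus Noxa peptide wells and 100% = peptide-only wells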
Settings: TR-FRET Mcl-1/Noxa peptide binding, 2 h; at 21.7 µM; hits give high values

Sequence of Induced myeloid leukemia cell differentiation protein Mcl-1 (Homo sapiens) (Q07820 whole entry, looked up): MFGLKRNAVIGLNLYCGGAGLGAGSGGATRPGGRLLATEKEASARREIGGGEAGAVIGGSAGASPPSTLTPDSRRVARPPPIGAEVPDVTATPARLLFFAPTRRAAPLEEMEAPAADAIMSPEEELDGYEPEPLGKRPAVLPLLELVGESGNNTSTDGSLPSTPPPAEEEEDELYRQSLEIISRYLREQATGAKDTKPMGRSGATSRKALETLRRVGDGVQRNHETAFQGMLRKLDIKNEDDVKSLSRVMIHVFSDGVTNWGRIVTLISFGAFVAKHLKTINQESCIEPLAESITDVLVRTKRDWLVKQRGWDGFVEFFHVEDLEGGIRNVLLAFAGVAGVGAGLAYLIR

inhibition, inactive:
S=c1[nH]nc(-c2cccnc2)n1/N=C/C(Cl)=C\c1ccccc1 32.3%
FC(F)(F)c1cccc(Nc2ncnc3ccccc23)c1 -37.6%
CCOc1ccc(-c2n[nH]c(=S)n2/N=C/c2cc3c(cc2[N+](=O)[O-])OCO3)cc1 48.5%
COc1ccccc1CNC(=O)Cn1c(=O)oc2cc(Cl)ccc21 -8.08%
C=CCNC(=O)CSc1nc2scc(-c3ccco3)c2c(=O)n1CC=C 8.55%
CC(C)(C)c1ccc(NC(=O)COC(=O)CCc2nc3ccccc3c(=O)[nH]2)cc1 0.96%
COc1cccc(C2Nc3cccc4cccc(c34)N2)c1 34.5%
COc1ccc(CCNC(=O)C2CC3Cn4c(nc5cc(C)c(C)cc54)C3N2C)cc1 (centres undefined) -4.09%
CCOC(=O)C1C(c2ccc(OC)c(OC)c2)c2c([nH][nH]c2=O)CC1(C)O (centres undefined) -16.2%
O=c1c(-c2ccc(Cl)cc2)[n+]([O-])c2ccccc2n1OCc1nc2ccccc2[nH]1 -16.2%
Cc1cc(-c2nc(C)c(-c3nnc(SCC(=O)Nc4ccccc4)n3C)s2)no1 3.26%
Cc1ccc(Cc2cnc(NC(=O)/C(C#N)=C/c3ccc(-c4cccc([N+](=O)[O-])c4)o3)s2)cc1 24.9%
CCCCSc1nnc2c(n1)OC=Nc1ccccc1-2 12.5%
COc1ccc(CCNCC(O)Cn2ccc3ccccc32)cc1OC (centres undefined) 15.7%
O=C(CSc1nc2ccccc2s1)Nc1ccc(C(=O)O)cc1 2.75%
CCOC(=O)c1cnc2[nH]c3ccccc3n2c1=O 22%
CCCc1nc2c(c(=O)c3ccccc3n2C)c(=O)n1-c1cc(C)cc(C)c1 5.11%
O=C(CC(c1ccccc1)c1cc(Cl)ccc1O)NCCN1CCOCC1 (centres undefined) -4.69%
CCOC(=O)C1(S(=O)(=O)c2ccccc2)CCN(Cc2ccccc2)CC1 10.4%
O=C(Nc1ccc(S(=O)(=O)N2CCOCC2)cc1)c1ccc2ncsc2c1 15.9%
CSC1=N/C(=C\c2ccc3c(c2)OCO3)C(=O)S1 5.49%
CSc1sc(C(=O)NC(=O)NCc2cccnc2)c(C)c1-c1ccon1 -5.48%
CCOC(=O)C1CCN(C(=O)Nc2cccc(OC)c2)CC1 -13.3%
O=C(CS(=O)(=O)c1ccc(C(F)(F)F)cn1)NNC(=O)c1ccccc1 -2.05%
Cc1cc(C)c2c3c(sc2n1)C(c1ccccc1)C(C#N)=C(N)O3 (centres undefined) -16.3%
CCCN(CCC)S(=O)(=O)c1ccc(C(=O)NNC(=O)c2cc(OC)c(OC)c(OC)c2)cc1 14.9%
O=C(Cc1ccccc1)N1N=C(c2ccncc2)CC1(O)C(F)(F)F (centres undefined) -12.4%
CCN(CC)C(=O)C(=O)Nc1cccc(Br)c1 -12.2%
Oc1ccc(N=Nc2nccs2)c(O)c1 -33.2%
COc1ccc(COCC(O)CN2CCC(C(N)=O)CC2)cc1 (centres undefined) 4.43%
CC(C)Oc1ccc(CCC(=O)NNC(=S)NCc2ccccc2)cc1 0.21%
COc1ccc(OCC(=O)Nc2ccc(N3CCC(C)CC3)cc2)cc1 5.22%
O=C(Nc1ccc(N2CCOCC2)nc1)c1c(F)cccc1F 25.6%
O=C(N/N=C/c1ccc([N+](=O)[O-])o1)c1cccc(S(=O)(=O)N2CCOCC2)c1 5.84%
Cc1ccc(NNC(=O)c2c(F)cccc2Cl)cc1Cl 0.81%
C=C(C)COc1ccc(-c2nc(N)ncc2-c2ccccc2OC)c(O)c1 19.2%
Cc1nnc(Nc2ccccc2F)s1 -14.1%
COCCn1c(SCC(=O)c2[nH]c(C)c(C(C)=O)c2C)nc2ccccc2c1=O -5.29%
O=c1c(-c2ccccc2)coc2cc(O)ccc12 3.79%
CC1=C/C(=N\S(=O)(=O)c2ccccc2)C(C(C)C)=CC1=O 17%
Cc1ccc(N2C(=O)CC(Sc3ncn[nH]3)C2=O)cc1 (centres undefined) -10.1%
CCOC(=O)CN(C)S(=O)(=O)c1ccc(-c2cc(C(=O)OC)sc2C(F)(F)F)cc1 11.3%
CC(=O)N/C(=C\c1ccc(F)cc1)C(=O)NC(Cc1ccccc1)C(=O)O (centres undefined) -9.17%
Cc1cc(C)c(C2C3=C(Nc4c2c(C)nn4-c2ccccn2)c2ccccc2C3=O)c(C)c1 (centres undefined) 12.5%
O=C(CC12CC3CC(CC(C3)C1)C2)NCc1ccco1 2.69%
O=C(COC(=O)CCC(=O)c1cccs1)NCc1ccco1 41%
COc1ccc(NC(=S)N2CCc3cc(OC)c(OC)cc3C2)cc1 11.1%
Cc1ccc(-c2cc(C(=O)N/N=C/C=C/c3ccco3)c3ccccc3n2)cc1C 19.7%
CC(/C=N/NC(=O)c1ccncc1)=C\c1ccco1 16.1%
COc1ccc(NC(=O)CSc2ncnc3[nH]ncc23)cc1 16.1%
CCN(CC)c1ccc(NC(=O)C2CCC(CNc3c(N4CCCC4)c(=O)c3=O)CC2)c(C)c1 (centres undefined) 19.7%
O=C(O)C1CCN(c2ccc([N+](=O)[O-])cc2[N+](=O)[O-])CC1 23.9%
COc1ccc(N2CCN(c3ccc([N+](=O)[O-])cc3Cl)CC2)cc1 11.9%
Cc1nc2ccccc2cc1C(=O)N/N=C/c1ccc([N+](=O)[O-])cc1 9.39%
O=C(N/N=C/c1ccc([N+](=O)[O-])cc1)c1c[nH]c2ccccc12 14.4%
CN1CCc2ccccc2C1Cc1ccccc1NC(=O)c1sc2ccccc2c1Cl (centres undefined) -2.87%
FC(F)(F)c1nc(-c2ccccc2)ncc1-c1nnnn1-c1ccccc1 35.2%
C=CCNC(=S)N/N=C/c1ccc(C)s1 7.32%
FC(F)(F)c1nnc2sc(-c3ccco3)nn12 2.95%
Cc1nnc2sc(-c3ccco3)nn12 3.91%
CNc1nnc(-c2ccco2)s1 6.49%
Cc1ccc(OCC(=O)Nc2nnc(-c3ccco3)s2)cc1 17.5%
Cc1c([N+](=O)[O-])c(N)nn1C 12.1%
Cc1ccc(-c2nc(CS(=O)CC(=O)NC3CCCC3)c(C)o2)cc1 (centres undefined) 10%
COc1ccc(-c2nc(CS(=O)CC(=O)N3CCc4ccccc4C3)c(C)o2)cc1 (centres undefined) 18.7%
Nc1ccccc1Sc1ccc(C(F)(F)F)cc1[N+](=O)[O-] -1.26%
CCN1CCN(C(c2cccnc2)c2cc(Cl)c3cccnc3c2O)CC1 (centres undefined) 34%
C/C(Cc1ccccc1)=N\NC(=O)CNC(=O)c1ccccc1Cl -7.79%
C/C(=N\NC(=O)CC(C)C)c1c(C(F)(F)F)[nH]n(-c2nc3ccccc3s2)c1=O -81.1%
Cc1cc(C)n(C(=O)c2ccc(S(=O)(=O)N3CCCC3)cc2)n1 7.15%
O=C(Nc1ccccc1)N1CCN(C2c3ccccc3-c3ccccc32)CC1 -0.05%
COC(=O)c1scc(C)c1NC(=O)CSc1ccc(Cl)cc1 2.67%
O=C(Nc1n[nH]c(C(F)(F)F)n1)c1cccs1 1.44%
COCCN1C2=C(COC(C)(C)C2)C(=S)NC1c1ccccc1 (centres undefined) 1.37%
Cc1ccccc1NC(=S)Nc1cccc([N+](=O)[O-])c1 11.3%

inhibition, active:
Cc1coc2c(O)cc3c(c12)OC1(N2CCCCC2)C(=O)NCCCC31 (centres undefined) 62.4%
Cc1ccc(-c2n[nH]c(=S)n2/N=C/c2cc3c(cc2[N+](=O)[O-])OCO3)cc1 63.6%
Oc1ccc(N2CCN(C(=S)NCc3ccccc3)CC2)cc1 61.1%
CCOC(=O)N1CCN(C(c2cccnc2)c2ccc3cccnc3c2O)CC1 (centres undefined) 61.5%
Cc1cc(C(=O)N/N=C/c2ccc(O)c([N+](=O)[O-])c2)c(C)n1-c1ccc(F)cc1 87.3%
CC(C)CNC(=S)NC(=O)c1ccc(Cl)cc1 62.4%
CN(C(=O)COC(=O)c1cc(-c2ccco2)nc2ccccc12)C1CCS(=O)(=O)C1 (centres undefined) 107%
Cc1ccc(C2C3=C(Nc4[nH]n(-c5ccccc5)c(=O)c42)c2ccccc2C3=O)cc1 (centres undefined) 69%
O=C(COC(=O)C12CC3CC(CC(C3)C1)C2)NCc1ccco1 54.8%
CC(/C=N/NC(=O)c1cc(-c2ccc3ccccc3c2)n[nH]1)=C\c1ccco1 78.8%
O=[N+]([O-])c1ccc(N2CCN(c3ccc(O)cc3)CC2)c(Cl)c1 65.2%
O=C(N/N=C/c1ccc(Cl)cc1)c1nc2ccc([N+](=O)[O-])cc2c(=O)[nH]1 71.4%
Fc1ccc(-c2ccc(-c3nn4c(-c5ccco5)nnc4s3)o2)cc1 71%
COc1ccc(OCC(=O)Nc2nnc(-c3ccco3)s2)cc1 87.4%
Cc1ccc(-c2nc(CS(=O)CC(=O)N3CCN(c4ncccn4)CC3)c(C)o2)cc1 (centres undefined) 54.7%
O=C(C1=C(O)C(=O)N(c2ncccn2)C1c1cccs1)c1ccco1 (centres undefined) 55%
Cc1ccc(/C=C/C(=O)Nc2ccc([N+](=O)[O-])c(NC(=O)/C=C/c3ccc(C)o3)c2)o1 88.8%
CC(=O)N1C(=O)/C(=C2\SC(=S)N(NC(=O)c3ccc(O)cc3)C2=O)c2ccccc21 94.5%
Cc1cc(C)n(C(=O)c2ccc(C)c(S(=O)(=O)N3CCOCC3)c2)n1 72.5%
